Assay results from the supplement of paper PMC6555819.

Key:
Assay in all cases: PBM binding z-score (relative to random genomic background probes); higher = stronger binding; sequences stand for … in GC…GCGATTGACAGCGTAGAATGAAGG
[1] = system: FXR:RXRa (NR concentration 270 nM, RXRa partner concentration 90 nM)
Summary of the method: (§1)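 Regression normalization was applied to scanned fluorescence from custom Agilent 4×180K protein-binding microarrays. Before scanning, arrays were incubated 1 h with ligand-free nuclear receptor dimers, and binding was detected with antibodies against each partner (one per run). Binding z-scores use the random background probes as reference.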

[2] = system: LXRa:RXRa (NR concentration 270 nM, RXRa partner concentration 90 nM)
Summary of the method: as §1

[3] = system: LXRa homodimer (NR concentration 270 nM)
Summary of the method: as §1

[4] = system: LXRb:RXRa (NR concentration 270 nM, RXRa partner concentration 90 nM)
Summary of the method: as §1

[5] = system: LXRb homodimer (NR concentration 270 nM)
Summary of the method: as §1

[6] = system: PPARa:RXRa (NR concentration 270 nM, RXRa partner concentration 90 nM)
Summary of the method: as §1

[7] = system: PPARg:RXRa (NR concentration 180 nM, RXRa partner concentration 90 nM)
Summary of the method: as §1

[8] = system: PPARg:RXRa 270nM:90nM, anti-RXR (NR concentration 270 nM, RXRa partner concentration 90 nM)
Summary of the method: as §1

[9] = system: PPARg:RXRa 30nM:10nM, anti-RXR (NR concentration 30 nM, RXRa partner concentration 10 nM)
Summary of the method: as §1

[10] = system: PPARg:RXRa 90nM:30nM, anti-RXR (NR concentration 90 nM, RXRa partner concentration 30 nM)
Summary of the method: as §1

[11] = system: PPARg:RXRa DBDmut IVT, anti-RXR (DBD mutation: RXRa K156A/R161A, NR concentration 270 nM, RXRa partner concentration 90 nM)
Summary of the method: as §1

[12] = system: PPARg:RXRa IVT, anti-PPARg (NR concentration 270 nM, RXRa partner concentration 90 nM)
Summary of the method: as §1

[13] = system: PPARg DBDmut:RXRa IVT, anti-PPARg (DBD mutation: PPARg1 K132A/R137A, NR concentration 270 nM, RXRa partner concentration 90 nM)
Summary of the method: as §1

[14] = system: PPARg DBDmut IVT, anti-PPARg (DBD mutation: PPARg1 K132A/R137A, NR concentration 270 nM)
Summary of the method: as §1

[15] = system: PPARg homodimer (NR concentration 180 nM)
Summary of the method: as §1

[16] = system: PXR:RXRa (NR concentration 270 nM, RXRa partner concentration 90 nM)
Summary of the method: as §1

[17] = system: PXR homodimer (NR concentration 270 nM)
Summary of the method: as §1

[18] = system: RARa:RXR (NR concentration 270 nM, RXRa partner concentration 90 nM)
Summary of the method: as §1

[19] = system: RARa homodimer (NR concentration 270 nM)
Summary of the method: as §1

[20] = system: RARb:RXRa (NR concentration 270 nM, RXRa partner concentration 90 nM)
Summary of the method: as §1

Sequence	PBM binding z-score [1]	PBM binding z-score [2]	PBM binding z-score [3]	PBM binding z-score [4]	PBM binding z-score [5]	PBM binding z-score [6]	PBM binding z-score [7]	PBM binding z-score [8]	PBM binding z-score [9]	PBM binding z-score [10]	PBM binding z-score [11]	PBM binding z-score [12]	PBM binding z-score [13]	PBM binding z-score [14]	PBM binding z-score [15]	PBM binding z-score [16]	PBM binding z-score [17]	PBM binding z-score [18]	PBM binding z-score [19]	PBM binding z-score [20]
GCTAGCAGGCCATTTGGGTCACGCAATGACGGGC	0.679	0.476	-0.416	0.378	-0.491	2.23	1.32	1.45	0.36	0.648	2.42	3.05	-0.368	-0.646	0.0821	1.13	-0.117	1.88	-0.356	1.91
GCTAGCAAGCCATTTGGGTCACTCAATGACGGGC	-0.28	-0.493	-0.817	-0.134	-0.898	1.15	0.614	0.042	-0.634	-0.546	0.501	1.28	-0.713	-0.878	-0.494	0.0188	-0.796	0.479	-0.835	0.979
ATATGTAGGTTACATCCGGGTCATTTAGGCTATG	2	4.62	1.8	3.3	0.865	4.68	6.01	5.23	2.64	4.38	7.42	7.5	4.18	3.77	3.45	3.45	1.06	3.55	0.824	2.16
ACTATTGGTTGAGACGAGGGCAACCGATAGGTTG	0.496	0.289	-0.00418	0.08	0.0327	0.62	0.556	0.157	0.062	0.367	-0.0898	0.516	0.379	0.283	0.821	1.5	0.199	1.1	0.274	1.07
CTCGAAATGTCGTGCTCAGGTGAGTATACCAAAC	0.0674	-0.048	-0.175	-0.182	0.0146	-0.0536	-0.165	-0.324	0.0529	-0.0106	-0.127	0.323	0.0105	0.169	-0.101	-0.206	-0.0833	0.0583	0.245	0.417
CCTTACGGGTCACTCCAGGTTATGGCATCGGAGT	4.99	7.21	1.54	4.4	-0.0375	4.24	3.15	3.76	0.907	2.67	2.6	3.76	-0.451	-0.505	1.71	4.55	0.182	3.46	0.437	3.78
TAGCCTAGGTCATTCAAGGGCCAGTATAGAAAGC	4.72	3.99	0.681	2.5	0.527	3.79	1.97	2.25	0.523	1.88	1.4	2.93	0.0741	0.0632	1.31	2.5	0.325	2.93	0.561	3.9
AGAACGAGGTTACCAAAGATCAGGGAAACGCTTG	1.56	5.74	-0.119	2.92	-0.342	3.07	2.21	1.99	0.478	1.55	2.75	2.7	0.297	0.837	0.438	1.41	-0.605	1.66	-0.278	2.02
CCTACTGGGCCACGAAAGTTCATTGATTCAGTGA	0.912	3.67	4.62	1.82	-0.000733	2.69	2.47	2.77	0.297	1.86	6.16	5.56	0.407	0.518	1.35	4.97	6.21	2.03	-0.507	2.72
CGTCCAAGGTCAAAGGTAAGTGAAGAGATGACGG	7.07	5.81	0.609	4.33	0.945	6.03	7.34	7	5.4	6.76	3.99	4.46	0.556	-0.194	2.19	4.69	0.799	5.9	0.423	5.23
TCTATTAGTTGATTGGGGCAACCGAAACAGCGGA	1.22	0.791	0.363	1.23	1.1	1.17	0.235	1.91	3.65	2.85	2.23	1.52	0.999	1.72	0.142	0.811	0.783	1.14	1.31	1.03
CGTCAAAGTTCAACTAAGGTAACGTGAAGCACGC	7.3	6.43	4.57	3.84	1.83	5.09	4.91	5.8	2.35	4.5	0.871	2.2	0.717	0.859	3.36	5.76	4.5	4.34	2.47	5.26
TCGAGTAAGTTAGTCGGGGCATTCAGCCAACATA	-1.52	-0.541	-0.717	-0.128	-0.869	0.00256	-0.588	0.158	0.928	0.486	0.848	-0.156	-0.534	-0.684	-0.634	-0.346	-0.239	-0.154	-0.863	-0.272
ATATGTAGGTTATATCCGGGTCATTCAGGCTATG	2.15	4.34	3.29	2.93	1.44	4.19	4.45	4.07	1.69	3.33	6.81	6.59	5.13	2.59	3.38	3.78	2.63	3.9	1.12	2.13
